Hits are enriched below; roughly 2.7% of the tested compounds scored in any of these assays.
12-LOX inh – inhibitors of human 12S-lipoxygenase ALOX12; purified 12hLO, xylenol orange hydroperoxide absorbance; Potency, µM (titrated, usually from 108 µM), inactives show at the highest dose activity change, negative = inhibition, hits mostly inhibitors; 580,000 compounds, 1.1% hits; further: potency means the concentration at half of the fitted maximal effect; on the % scale 0 is the no-effect control and ±100 the full control effect
Target sequence (P18054 whole entry, looked up): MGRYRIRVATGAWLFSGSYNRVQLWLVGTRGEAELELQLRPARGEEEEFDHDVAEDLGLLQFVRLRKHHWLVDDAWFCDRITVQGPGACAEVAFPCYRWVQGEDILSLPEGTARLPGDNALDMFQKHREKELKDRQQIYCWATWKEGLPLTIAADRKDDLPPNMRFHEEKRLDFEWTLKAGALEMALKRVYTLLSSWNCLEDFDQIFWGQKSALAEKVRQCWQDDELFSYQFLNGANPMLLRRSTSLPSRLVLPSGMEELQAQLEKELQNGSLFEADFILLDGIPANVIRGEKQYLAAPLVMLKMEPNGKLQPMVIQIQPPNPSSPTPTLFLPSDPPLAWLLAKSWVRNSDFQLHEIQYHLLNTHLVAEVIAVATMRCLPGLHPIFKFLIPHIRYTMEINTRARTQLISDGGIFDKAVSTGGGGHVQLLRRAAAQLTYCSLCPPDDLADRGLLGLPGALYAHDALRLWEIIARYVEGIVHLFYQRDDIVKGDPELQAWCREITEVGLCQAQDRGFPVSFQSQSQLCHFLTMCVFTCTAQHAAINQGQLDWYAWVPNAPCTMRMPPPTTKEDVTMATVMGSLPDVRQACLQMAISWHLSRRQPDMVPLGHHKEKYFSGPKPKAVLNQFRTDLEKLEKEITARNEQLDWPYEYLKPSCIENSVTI
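Purified human 12hLO at 150 nM in 25 mM Hepes, 0.01% Triton X-100, pH 7.0, preincubated 15 min at room temperature with compound. Reaction started with 40 uM arachidonic acid, 30 min at room temperature. Hydroperoxide measured by Fe-xylenol orange, 573/405 nm absorbance ratio.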
Nrf2 block – blocks Nrf2 signaling | 360,000 compounds, 2.1% hits | AID 504444 | Potency, µM (top dose mostly 46 µM), inactives show top-dose activity change, negative = inhibition, most hits filed as inhibitors | A549 ARE-Fluc reporter, luciferase luminescence, 18-24 h; further: potency means the concentration at half of the fitted maximal effect; on the % scale 0 is the no-effect control and ±100 the full control effect; nearly all actives have a fitted effect of over 60% in size
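Reporter: ARE-Fluc in A549. Exposure: 18-24 h, 37 °C, 5% CO2, 5% FBS OPTI-MEM. Readouts: fluorescent cytotoxicity (CellTiter-Fluor), then luminescent Nrf2 signal after BugLite.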
IDH1 R132H inh – inhibitors of human mutant IDH1 R132H | AID 602179 | 390,000 compounds, 0.093% hits | Potency, µM (highest dose often 76.6 µM), without a hit: at the top dose activity change, negative = inhibition, usual class: inhibitors | IDH1-R132H enzyme, NADPH consumption, diaphorase/resazurin fluorescence; further: potency means the concentration at half of the fitted maximal effect; on the % scale 0 is the no-effect control and ±100 the full control effect; nearly all actives have a fitted effect of over 65% in size
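IDH1-R132H (0.5 ug/mL dispensed) in pH 7.5 Tris buffer was preincubated 30 min with compound, then given a substrate mix of 0.016 mM NADPH and 2 mM alpha-KG for 80 min at room temperature; remaining NADPH was read by diaphorase/resazurin fluorescence.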
Nrf2 ARE act – activators of Nrf2 (ARE) signaling | 410,000 compounds, 0.31% hits | AREc32 ARE-luciferase reporter (MCF7-derived line), luminescence, 24 h | Potency, µM (doses to about 46.1 µM), without a hit: at the highest dose activation, hits mostly activators | AID 624171; further: potency means the concentration at half of the fitted maximal effect; % of control where 0% means no effect; nearly all actives have a fitted effect of over 65% in size
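Quantitative high-throughput format: AREc32 reporter cells, 1000 per well, received compound by pin transfer and were incubated 24 hr at 37 deg C, 5% CO2, before Steady-Glo luminescence detection.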
LDHA block – LDHA (human) enzyme inhibition. purified LDHA, NADH/diaphorase-resazurin fluorescence; stronger effect = lower value. P00338. 480,000 compounds, 0.15% hits. activity change, % (values are at about 110 or 230 µM); in the data active means activity change below about -30%; inconclusive means mostly about -25% to -30%;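 further: plate controls were DMSO wells for no effect and wells without enzyme for full effect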
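Enzyme activity of human lactate dehydrogenase 5 (2 nM; 0.06 mM NADH, 0.2 mM pyruvate, 5 min, RT) is measured via a resazurin/diaphorase fluorescence readout of residual NADH.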
A549 viability – counter-screen for Nrf2 inhibitors: cytotoxicity in A549 cells; A549 ARE-Fluc cells, CellTiter-Fluor viability, 18-24 h; Potency, µM (top dose mostly 46 µM), for inactives: at the highest dose activity change, negative = cytotoxicity, actives largely listed as inhibitors; 390,000 compounds, 0.16% hits; further: potency means the concentration at half of the fitted maximal effect; on the % scale 0 is the no-effect control and ±100 the full control effect
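A549 ARE-Fluc cells in 5% FBS OPTI-MEM, 5000 cells/well, rested 2 h then exposed to compounds in concentration-response for 18-24 h at 37 °C. Viability by CellTiter-Fluor fluorescence (Ex 405/Em 525) after 30 min; luciferase luminescence (BugLite, 15 min, RT) read afterwards.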
Active calls of the source: *; u = inconclusive; x = not tested or not shown; ! = a repeat was not active; [ ] = remark or other dose. Unless noted, the call rests on the fitted dose curve; in most records, active means well fitted curve in the direction sought with a large enough effect; inconclusive means small, poorly fitted or top-dose-only effect, or another doubt; inactive means no such curve, though single readings can be large; an effect the other way counts as inactive or inconclusive.

SMILES	12-LOX inh	Nrf2 block	IDH1 R132H inh	Nrf2 ARE act	LDHA block	A549 viability
O=C1N/C(=N\N=C\c2ccccn2)SC1Cc1cccc(SC(F)F)c1 (stereo not drawn)	2%	16µM*	1%	-1%	-6	-19%
O=C(C1CCCN(S(=O)(=O)c2ccc(Br)s2)C1)N1CCN(c2ccccc2)CC1 (stereo not drawn)	21%	16µM*	9%	0%	-3	-16%
Cc1nn2c3c(cnc2c1-c1ccccc1)C(=O)CC(c1ccco1)C3 (stereo not drawn)	-8%	-25%	2%	1.3µM*	1	-12%
O=C(c1nnn2c1COC(c1ccc(Cl)cc1)C2)N1CCN(C(=O)C2(c3ccccc3)CC2)CC1 (stereo not drawn)	-3%	x	x	x	x	x
COc1ccc(-c2cc(Nc3cccc(OC)c3)nc(C)n2)cc1	u	x	x	x	13	x
Cc1ccc(-c2cc(C(=O)OCC(=O)NC(=O)NC(C)C)c3ccccc3n2)o1	u	x	x	x	3	x
Cc1nn(-c2ccc(C(F)(F)F)cc2)c(C)c1[C@@H]1C=C[C@@H](NC(=O)c2cccs2)C1	27%[176 µM]	x	x	x	x	x
Cc1ccc(S(=O)(=O)Nc2ccc3nc(N)sc3c2)cc1	0%	7.3µM*	0%	0%	0	-18%
S=C1SCN(Cc2ccccc2)CN1Cc1ccco1	35µM*	x	18%	8%	8	x
CC(=O)N(CCC(C)C)c1nc(C)c(C(=O)Nc2ccc3[nH]ccc3c2)s1	-1%	x	x	x	10	x
CC(=O)Nc1cccc(C(C)NC(=O)Nc2ccc(C(F)(F)F)cc2)c1 (stereo not drawn)	-45%	x	x	x	1	x
Cc1ccc(Oc2c(C(N)=O)cc([N+](=O)[O-])cc2[N+](=O)[O-])cc1	-24%	5.8µM*	-1%	-3%	6	4.1µM*
CCCOC(=O)c1cc(-c2ccc(/C=C3/C(=O)N(C)C(=O)C(C#N)=C3C)o2)ccc1Cl	x	14%	13%	2%	6	-15%
O=C1NC(=S)S/C1=C/c1ccc(N2CCOCC2)o1	x	19%	u	u	9	21µM*
CCCc1cc(=O)oc2cc(OCC(=O)Nc3ccc(S(N)(=O)=O)cc3)ccc12	u	0%	1%	0%	-37*	3%
O=C(Cn1sc2ccccc2c1=O)Nc1ccccc1	0.89µM*	x	7%	u	-22	x
Cc1cc(SCC(=O)c2ccc(O)c(O)c2)n2nc(C)c(-c3ccccc3)c2n1	40µM*	u	-4%	-1%	-1	-18%
CCOC(=O)c1ncoc1-c1ccccc1C(=O)N1CCN(c2ccccc2F)CC1	-7%	x	x	x	0	x
Cc1ccc(/C(N)=N/OC(=O)c2ccc(F)cc2)cc1	-9%	u	3%	8%	4	-11%
CCC1CN(C(=O)NCc2ccc(C)cc2)c2cc(C)ccc2O1 (stereo not drawn)	0%	21µM*!	7%	1%	0	u
Cc1cccc(NC(=O)C2CCN(S(=O)(=O)c3ccc4c(c3)NC(=O)CO4)CC2)c1C	6%	-5%	0%	-1%	-1	-10%
CC(C)Oc1ccccc1/C=N/Nc1ccccc1[N+](=O)[O-]	-7%	15%	2%	10µM*	-2	-2%
C=CC[N+](CC)(CC)CC#Cc1ccccc1	33%	x	x	x	-2	x
O=C(N/N=C/c1cn[nH]c1-c1ccccc1)c1ccco1	11%	6%	-10%	8.9µM*	3	0%
CCCCOc1cccc(C(=O)Nc2cc(NC(=O)c3ccco3)ccc2OC)c1	-20%	23µM*	-1%	4%	3	-11%
CC(C)C(=O)Nc1cccc(NC(=O)C2(c3ccccc3)CCCC2)c1	u	x	x	x	-8	x
O=C(NCc1ccccc1Cn1cccn1)c1cn[nH]c1-c1ccc(Cl)cc1	10%	x	x	x	0	x
CC(C)(C)OC(=O)NCCc1nnc(SCc2ccccc2Cl)o1	0%	26µM*	3%	2%	5	x
Cc1noc2ncnc(NCCc3ccccc3)c12	-24%	u	0%	1%	-10	-7%
COc1cccc(CNc2ncnc3cc(OC)c(OC)cc23)c1	150%	u	1%	0%	-7	-1%

High-throughput results from PubChem BioAssay.
